“And” between values parts separate entries of the source, which are not always exact repeats. Equal values may be shown once. Read-outs that look alike come from different tables or passages of the source.
How the values were obtained:
[1] = test system: T1, YES; details: n = 1
T1 construct: gene YES1

[2] = test system: T2, YSK1; details: n = 1
T2 construct: gene STK25

[3] = test system: T3, YSK4; details: n = 1
T3 construct: gene MAP3K19

[4] = test system: ZAK; details: n = 1
[5] = test system: ZAP70; details: n = 1
[6] = test system: T4, p38-alpha; details: concentration: 1 μM, replicates: in singlicate; n = 1
T4 construct: gene MAPK14

[7] = test system: T5, p38-beta; details: concentration: 1 μM, replicates: in singlicate; n = 1
T5 construct: gene MAPK11

[8] = test system: p38-delta; details: n = 1
[9] = test system: T6, p38-gamma; details: n = 1
T6 construct: gene MAPK12

[10] = concentration: 1 μM, replicates: in singlicate
[11] = concentration: 1 μM,replicates: in singlicate, 1 µM
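Note: KINOMEscan kinase panel screen.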

Structure (SMILES)	%Inh [1, 10] [%]	%Inh [2, 10] [%]	%Inh [3, 10] [%]	%Inh [4, 10] [%]	%Inh [5, 10] [%]	%Inh [6] [%]	%Inh [7] [%]	%Inh [8, 10] [%]	%Inh [9, 10] [%]	%Inh [1, 11]	%Inh [2, 11]	%Inh [3, 11]	%Inh [4, 11]	%Inh [5, 11]	%Inh [8, 11]	%Inh [9, 11]
Fc1cc(Cl)ccc1Nc1ccnc2cc(I)ccc12 [GW551191]	15	0	49	20	0	30	0	41	1	–	–	–	–	–	–	–
Cc1cccc(-c2nc(C)cc(Nc3ccncc3)n2)n1 [GSK257997]	15	8	0	0	0	9	0	51	6	–	–	–	–	–	–	–
CS(=O)(=O)c1ccc(-c2c(-c3ncn[nH]3)sc(N3CCOCC3)c2C#N)cc1	13	0	18	0	0	6	11	34	33	–	–	–	–	–	–	–
Cn1ccc2ncnc(Oc3cccc(C(=O)Nc4ccccc4)c3)c21	1	0	1	0	0	0	6	3	0	–	–	–	–	–	–	–
Cc1ccccc1-n1cnc2c(N)ncnc21 [SKF-97510]	11	9	0	9	0	0	0	0	15	–	–	–	–	–	–	–
CSc1nn2c(=O)cc(N3CCOCC3)nc2n1Cc1cccc(C(F)(F)F)c1C [GSK2363608]	–	–	–	–	–	0	0	–	–	19% and 22%	1% and 0%	40% and 30%	10% and 0%	32% and 0%	55% and 34%	7% and 0%
Cc1ccc(NC(=O)Nc2cccc(Cl)c2)cc1-c1ccc(C(=O)Nc2ccncc2)cc1 [GSK1398468]	13	14	92.3	68	20	37	3	37	0	–	–	–	–	–	–	–
CCn1c(-c2cccnc2O)nc2cnccc21 [SB-736715]	0	0	0	0	0	0	0	8	0	–	–	–	–	–	–	–
CS(=O)(=O)c1ccc(-c2nc3n(c2-c2ccncc2)CCC3)cc1 [SKF-105942]	33	5	1	0	0	0	0	31	14	–	–	–	–	–	–	–
Fc1cccc(COc2nnc(-c3ccc4c(c3)CCO4)o2)c1	0	0	31	0	0	15	0	4	0	–	–	–	–	–	–	–
C[C@@H]1CCCCN1c1cc(-c2ccc3c(N)n[nH]c3c2)nc(N)n1 [GSK2258759]	14	0	0	0	0	80	0	26	0	–	–	–	–	–	–	–
O=C(Nc1ccc2c(c1)OCO2)NC1CCN(c2ccnc(Nc3ccc(F)cc3)n2)C1 (stereo not drawn) [GSK1379724]	0	0	39	28	0	0	0	37	0	–	–	–	–	–	–	–
Cc1nnc(-c2ccc3occ(-c4ccc(S(C)=O)cc4)c3c2)[nH]1 (stereo not drawn)	0	0	44	8	0	13	0	3	9	–	–	–	–	–	–	–
COc1cc2nccc(Nc3ccc(NC(=O)c4ccc(C)cc4)c(O)c3)c2cc1OC.Cl [GW440132]	17	20	9	23	0	0	0	23	0	–	–	–	–	–	–	–
Cl.Oc1ccc(-c2nc(-c3ccccc3)[nH]c2-c2ccncc2)cc1 [SB-428218]	17	4	13	10	0	63	0	43	0	–	–	–	–	–	–	–
COc1ccc(C2=C(Nc3cccc(C(=O)O)c3)C(=O)NC2=O)cc1 [SB-390765]	11	0	0	13	0	4	6	2	29	–	–	–	–	–	–	–
O=C1NC(=O)C(N2CCc3ccccc32)=C1c1ccccc1Cl [SB-373598]	10	0	0	17	0	0	35	6	18	–	–	–	–	–	–	–
COc1ccc(Nc2nccc(NCCNC(=O)Nc3ccccc3F)n2)cc1 [GSK1379901]	23	0	45	37	5	20	0	38	10	–	–	–	–	–	–	–

Reference: article PMC5540273 (PLoS ONE, 2017)
